DT40 TDP1 no CPT = qHTS for Inhibitors of human tyrosyl-DNA phosphodiesterase 1 (TDP1): qHTS in cells in absence of CPT | Potency, µM (series often up to 46.2 µM), usual class: inhibitors | 420,000 compounds, 15% hits | DT40 Tdp1-/- hTDP1 cells, no CPT, ATP luminescence, 48 h | AID 686978, 2013; further: nearly all actives have a fitted effect of over 55% in size
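Camptothecin absent (DMSO only). Human TDP1-complemented DT40 knockout cells, 400 cells/well, 37 °C for minimum 48 hr; ATP measured via CellTiter-Glo, 30 min dark incubation, luminescence.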
RORgamma inh = inhibitors of mouse ROR gamma transcriptional activity. Drosophila S2 Gal4-RORgamma UAS-luciferase reporter, 20 h. Potency, µM (top dose mostly 53.6 µM), actives largely listed as inhibitors. 310,000 compounds, 5.4% hits. P51450; further: nearly all actives have a fitted effect of over 60% in size
Target sequence (P51450 whole entry, looked up, the tested form may be a part): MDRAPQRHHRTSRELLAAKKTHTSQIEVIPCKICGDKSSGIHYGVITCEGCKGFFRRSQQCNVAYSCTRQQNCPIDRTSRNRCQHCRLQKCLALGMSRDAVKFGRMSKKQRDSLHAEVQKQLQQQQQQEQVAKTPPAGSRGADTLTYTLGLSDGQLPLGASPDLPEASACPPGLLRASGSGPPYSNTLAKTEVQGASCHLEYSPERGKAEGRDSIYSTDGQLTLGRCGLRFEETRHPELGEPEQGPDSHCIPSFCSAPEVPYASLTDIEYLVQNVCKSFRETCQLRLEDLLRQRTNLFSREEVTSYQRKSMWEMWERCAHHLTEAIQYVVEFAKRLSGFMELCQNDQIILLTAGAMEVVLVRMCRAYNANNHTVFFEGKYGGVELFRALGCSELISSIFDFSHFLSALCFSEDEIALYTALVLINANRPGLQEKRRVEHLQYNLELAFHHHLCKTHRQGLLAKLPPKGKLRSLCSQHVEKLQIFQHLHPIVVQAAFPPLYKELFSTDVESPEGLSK
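Using a luciferase readout, inhibitors were identified by reduced reporter activity in Drosophila cells coexpressing a copper-inducible Gal4–ROR gamma fusion and UAS-driven Photinus luciferase, incubated 20 hr after 700 uM copper sulfate.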
TDP1 cell CPT = growth inhibition of DT40 Tdp1-/-;hTDP1 cells with camptothecin (screen for TDP1 inhibitors); 420,000 compounds, 12% hits; chicken DT40 Tdp1-/-;hTDP1 cells + 20 nM CPT, ATP luminescence, 48 h; Potency, µM (series often up to 46.2 µM), hits mostly inhibitors; AID 686979; further: nearly all actives have a fitted effect of over 55% in size
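Cell growth measured by CellTiter-Glo luminescence after a minimum 48 h, 37 C compound exposure with 20 nM CPT in Tdp1-knockout DT40 cells stably expressing hTDP1, seeded 400/well; qHTS titration format.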
IL-1B inflam inh = inhibitors of inflammasome signaling (IL-1 beta secretion); 360,000 compounds, 4.7% hits; AID 743279; THP-1 LPS/ATP IL-1B secretion, AlphaLISA, 16 h; stronger effect = lower value; activity change, % at 57.5 µM; in the data active means activity change below about -50%; inconclusive means mostly about -30% to -49%
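THP-1 cells pretreated 1 hr with compounds (up to 57.5 uM final), then stimulated with LPS (250 ng/mL final) plus ATP (1.25 mM final); secreted IL-1B measured by AlphaLISA after 16 hr, decreased signal indicating inhibition.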
ELG1 repair inh = ELG1-dependent DNA repair inhibition. 330,000 compounds, 2.3% hits. HEK293T ELG1-luciferase reporter, luminescence, 16 h; DNA damage induced by 5-fluorouridine. AID 504467. Potency, µM (series often up to 46.1 µM), usual class: inhibitors; further: nearly all actives have a fitted effect of over 55% in size
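5-Fluorouridine DNA damage + compound/DMSO, 2,000 cells/well, 16 h, 37 °C/5% CO2. ONE-Glo, 30 min RT, luminescence. Readout = decrease in reporter signal.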
Gal4-VP16 FLuc = counter-screen for ROR gamma inhibitors: Gal4-VP16 reporter; Potency, µM (titrated, usually from 53.6 µM), hits mostly inhibitors; Drosophila S2 Gal4-VP16 UAS-luciferase, luminescence, 20 h; 310,000 compounds, 3.5% hits;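 further: Gal4-VP16 expression switched on by copper sulfate through the metallothionein promoter; nearly all actives have a fitted effect of over 50% in size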
Large screens that a line does not name were inactive. The list is not random: actives were taken first. Their share in the collection is about 21%. Unless noted, the call rests on the fitted dose curve; in most records, active means well fitted curve in the direction sought with a large enough effect; inconclusive means small, poorly fitted or top-dose-only effect, or another doubt; inactive means no such curve, though single readings can be large; an effect the other way counts as inactive or inconclusive.

COCCCNC(=O)c1c(NC(=O)Cc2coc3c(C)c(C)ccc23)sc2c1CCCC2	DT40 TDP1 no CPT 16µM, TDP1 cell CPT 16µM (no result: RORgamma inh, IL-1B inflam inh, ELG1 repair inh, Gal4-VP16 FLuc)
CC(C)OCc1c(C(=O)OC/C(O)=C(\C#N)c2nc3ccccc3[nH]2)oc2ccccc12	DT40 TDP1 no CPT inconclusive
O=C(NCCc1ccccc1)C1CCCN(C(=O)Nc2ccc(F)cc2)C1 (stereo not drawn)	DT40 TDP1 no CPT 6.51µM, TDP1 cell CPT 6.51µM, ELG1 repair inh inconclusive
O=C1CC(Sc2ccc(Cl)cc2)C(=O)N1c1ccc2c(c1)OCCO2 (stereo not drawn)	DT40 TDP1 no CPT 15µM, RORgamma inh inconclusive, TDP1 cell CPT 2.9µM, Gal4-VP16 FLuc inconclusive (no result: IL-1B inflam inh)
c1ccc(C2CC(c3ccccc3)n3c(nc4ccccc43)N2)cc1 (stereo not drawn)	DT40 TDP1 no CPT 15µM, RORgamma inh inconclusive, TDP1 cell CPT 16µM
COc1ccccc1NC(NC(=O)c1cccnc1)C(Cl)(Cl)Cl (stereo not drawn)	TDP1 cell CPT inconclusive
COc1ccc([C@]23Cc4cc(C#N)ccc4C(O2)c2c(c4ccc(OC)cc4oc2=O)O3)cc1	none (no result: DT40 TDP1 no CPT, TDP1 cell CPT, IL-1B inflam inh, ELG1 repair inh)
CCSc1ccccc1C(=O)Nc1ccc(-c2nc3ccccc3s2)c(O)c1	DT40 TDP1 no CPT 13µM, TDP1 cell CPT 9.2µM (no result: RORgamma inh, IL-1B inflam inh, ELG1 repair inh, Gal4-VP16 FLuc)
Cc1noc(C)c1S(=O)(=O)N(CC(=O)NCCc1ccccc1)c1ccc(C(C)C)cc1	DT40 TDP1 no CPT inconclusive
Cc1ccc2c(c1C)NC(=O)C2(O)CC(=O)c1ccc2c(c1)OCO2 (stereo not drawn)	ELG1 repair inh inconclusive
CSc1ccc(/C=N/NC(=O)c2ccccc2Cl)cc1	DT40 TDP1 no CPT 13µM, TDP1 cell CPT 16µM, ELG1 repair inh inconclusive, Gal4-VP16 FLuc inconclusive
CCOc1ccccc1OCC(=O)NC1CCCCC1	none
O=C(c1cccc(Cl)c1)N1CCC2CC1c1cc(N3CCOCC3)ccc12 (stereo not drawn)	DT40 TDP1 no CPT inconclusive, TDP1 cell CPT inconclusive (no result: RORgamma inh, ELG1 repair inh, Gal4-VP16 FLuc)
COC(=O)Nc1ccc(S(=O)(=O)N2CCCC(C(=O)Nc3cccc4c3OCCO4)C2)cc1 (stereo not drawn)	DT40 TDP1 no CPT inconclusive, ELG1 repair inh 20.6µM
Cc1cc(NC(=O)c2ccc(F)cc2F)n(-c2nc3ccccc3[nH]2)n1	RORgamma inh 1.12µM, TDP1 cell CPT inconclusive, Gal4-VP16 FLuc 1.78µM
CC(C)C(=O)NC(=S)NCC(=O)c1ccccc1	RORgamma inh 11µM, Gal4-VP16 FLuc inconclusive
Cc1[nH]n(C(N)=S)c(=O)c1N=Nc1ccccc1C(F)(F)F	DT40 TDP1 no CPT 15µM, RORgamma inh 0.32µM, TDP1 cell CPT inconclusive, Gal4-VP16 FLuc 2.5µM
O=S(=O)(N/N=C/c1ccc2c(c1)OCCO2)c1ccc(Cl)cc1	none
CCOC(=O)Cn1nc(-c2ccc(F)cc2)oc1=O	RORgamma inh inconclusive, ELG1 repair inh inconclusive, Gal4-VP16 FLuc inconclusive
CCc1ccc(NC(=O)c2ccc(C3SCC(=O)N3CCc3ccccc3)cc2)cc1 (stereo not drawn)	ELG1 repair inh 10µM
CCOc1ccc(-n2c(CCc3ccccc3)n[nH]c2=S)cc1	DT40 TDP1 no CPT inconclusive, RORgamma inh inconclusive, TDP1 cell CPT inconclusive, Gal4-VP16 FLuc inconclusive
CCOC(=O)[C@H]1[C@H]2COc3ccc(C)cc3[C@@H]2N2C(=O)c3cc(Br)ccc3NC(=O)[C@@]12C	DT40 TDP1 no CPT inconclusive, TDP1 cell CPT inconclusive (no result: RORgamma inh, Gal4-VP16 FLuc)
Cc1ccsc1CNC(=O)C1(C)CCN1C(C)C (stereo not drawn)	none (no result: RORgamma inh, ELG1 repair inh, Gal4-VP16 FLuc)
Cc1ccc(-n2cc(CNCCCN3CCCC3=O)c(-c3ccc(F)cc3)n2)cc1	DT40 TDP1 no CPT 18µM, TDP1 cell CPT inconclusive, IL-1B inflam inh -68
C=CCN(C(=O)Nc1ccc(OC)cc1)c1nnc(-c2ccncc2)s1	DT40 TDP1 no CPT inconclusive, RORgamma inh inconclusive, ELG1 repair inh inconclusive
CCCOc1ccc(CCc2n[nH]c(=S)n2Cc2ccccc2)cc1	DT40 TDP1 no CPT 20.6µM, RORgamma inh 2µM, TDP1 cell CPT inconclusive, Gal4-VP16 FLuc 1.26µM
COc1ccc(C(C)(NC(C)=O)c2nc(-c3ccc(F)cc3OC)cs2)cc1 (stereo not drawn)	DT40 TDP1 no CPT 13µM, TDP1 cell CPT 15µM (no result: RORgamma inh, ELG1 repair inh, Gal4-VP16 FLuc)
Oc1ccc(C=NN=C2c3ccccc3-c3ccccc32)c(O)c1	DT40 TDP1 no CPT 14.6µM, TDP1 cell CPT inconclusive, IL-1B inflam inh -57.9 (no result: RORgamma inh, ELG1 repair inh, Gal4-VP16 FLuc)
CCCNC(=O)OC[C@@H]1O[C@H](CCO/N=C(\C)CCN2CCCCc3nc(C)c(C)cc32)C=C[C@@H]1Oc1ccc(OC)cc1	none (no result: DT40 TDP1 no CPT, TDP1 cell CPT, IL-1B inflam inh, ELG1 repair inh)
